Granule exo inh = LAMP-1 surface exposure blockers, TALL-104 cells – cell-based, flow cytometry, MLPCN library, primary screen. TALL-104 LAMP-1 surface exposure; cells stimulated with thapsigargin and PMA. inhibition, % at 10 µM. 360,000 compounds, 0.66% hits. AID 651702, 2012;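 active means inhibition above about 55%, limit read from the data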
ABCB6 inh MLPCN = ABCB6 transporter inhibitors, primary screen, K562-ABCB6 cells, flow cytometry, MLPCN library | K562-ABCB6 porphyrin accumulation, 1 h; stronger effect = lower value | fluorescence ratio to DMSO, % at 10 µM | 360,000 compounds, 0.19% hits | AID 602162, 2011;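 active means fluorescence ratio to DMSO below 75%, the collection mean minus 3 SD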;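 further: signal is porphyrin accumulated inside mitochondria; 100% equals median channel fluorescence of DMSO control wells; lower ratio means ABCB6 inhibition with less porphyrin fluorescence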
rCAG RNA binder = binders of r(CAG) RNA repeats, primary screen, biochemical, fluorescence. r(CAG) RNA repeat, TO-PRO-1 dye displacement fluorescence. inhibition, % at 3 µM. 370,000 compounds, 1.3% hits. AID 651821, 2012;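 active means inhibition above the plate cutoff, the mean of all test compounds on that plate plus 3 SD, cut at about 35% in these data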;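 further: 0% = DMSO alone and 100% = 100 µM mitoxantrone as full dye displacement; higher means more dye released from RNA so lower well fluorescence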
PG9 Ab binder = binders of HIV-1 gp120 antibody PG9, primary screen, biochemical, TR-FRET; 360,000 compounds, 0.43% hits; inhibition, % at 6.7 µM; TR-FRET gp120-PG9 antibody binding; in the data active means inhibition above about 8.5%
ABCB6 blocker 1 = ABCB6 transporter inhibitors, confirmation, K562-ABCB6 cells, flow cytometry, cherry pick 1; shares compounds with ABCB6 inh MLPCN; K562-ABCB6 porphyrin accumulation, 1 h; stronger effect = lower value; ratio response (% of DMSO), % at 10 µM; 700 tested, under 10 active; AID 602430, 2012;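 active means repeat-averaged ratio response below 75% of DMSO, the collection mean minus 3 SD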;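 further: median porphyrin fluorescence at 575 nm with 488 nm excitation from mitochondria; lower ratio means less porphyrin signal so ABCB6 inhibition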
* = called active by the depositor; . = not tested or not shown. Compounds with a hit are over-represented: about 2.5% of the library has one in this group of screens.

SMILES	Granule exo inh	ABCB6 inh MLPCN	rCAG RNA binder	PG9 Ab binder	ABCB6 blocker 1
Cc1ccc(S(=O)(=O)Cc2ccc(C(=O)N3CCC(C(N)=O)CC3)o2)cc1	-2.4	55.0*	1.1	1.0	98.0
O=S(=O)(CC1NCCc2ccccc21)NCCc1ccccc1 (configuration not stated)	.	.	1.5	.	.
O=C1CC(NS(=O)(=O)c2ccc([N+](=O)[O-])cc2)CN1c1cccc(F)c1 (configuration not stated)	8.2	95.0	1.0	0.1	.
COc1ccc(NC(=O)CN2CCCCCC2)cc1OC	3.5	73.0*	1.2	0.5	100.0
Cc1nc(SCC(=O)N(CC(C)C)C2CCS(=O)(=O)C2)c(C#N)c(C)c1C (configuration not stated)	-2.8	102.0	-5.6	-2.1	.
O=C1/C(=C/c2cccc([N+](=O)[O-])c2)CCc2ccccc21	1.9	99.0	-3.1	-1.8	.
CCc1ccc(CCC(=O)Nc2sc(C)c(C)c2C(=O)OC)o1	6.7	69.0*	-1.9	-0.3	97.0
CC1(C(=O)NS(=O)(=O)c2ccc(C#N)cc2)CCN1C(=O)C1(c2ccc(Cl)cc2)CC1 (configuration not stated)	1.4	101.0	17.4	0.4	100.0
COc1ccc(NC(=O)CSc2nnc(-c3ccccn3)n2N)c(OC)c1	3.4	73.0*	-3.6	-2.2	102.0
O=C(CN1C(=O)c2cccc3cccc1c23)N1CCN(c2ccc(F)cc2)CC1	-3.8	60.0*	-3.8	-0.1	104.0
Cc1ccc(S(=O)(=O)N2[C@@H](c3ccc(Cl)c(Cl)c3)C(C(=O)O)=C[C@H]2C(C)(C)C)cc1	-1.3	106.0	.	.	.
COc1ccc(S(=O)(=O)NC(=O)C2(C)CCN2C(=O)Cc2ccccc2Cl)cc1 (configuration not stated)	-1.7	95.0	4.2	-1.1	102.0
Cc1ccc(NS(=O)(=O)c2cccc(C(=O)Nc3cccnc3)c2)c(C)c1	8.6	96.0	5.2	3.6	.
O=C(c1cccc(C(=O)N2CCN(c3ncccn3)CC2)c1)N1CCN(c2ncccn2)CC1	-4.0	101.0	-2.0	0.6	.
COc1cc(OC)cc(C(=O)N[C@H](C(=O)OCC(=O)N2CCc3ccccc32)C(C)C)c1	-1.2	94.0	-5.7	0.0	.
Cc1cc(=O)[nH]c(SCC(=O)Nc2cccc3ccccc23)c1C#N	2.2	100.0	.	.	.
CN(C)C(=O)c1cn(-c2ccccc2)nc1-c1cc2ccccc2o1	1.3	35.0*	-5.9	-1.8	100.0
Cc1c(CCC(=O)O)c(=O)oc2cc(OCc3cccc(F)c3)ccc12	-9.7	99.0	20.0	5.0	.
O=S1(=O)c2ccc(Br)cc2OC[C@H](Cc2ccccc2)N1Cc1cn(Cc2ccc(Cl)cc2)nn1	.	.	5.1	.	.
Cc1ccc(Cn2nnc3c(=O)[nH]c(C4CCN(C(=O)c5cccs5)CC4)nc32)cc1	-2.6	100.0	0.3	-1.4	98.0
COc1cc(C2=NOC(C(=O)N3CCCc4ccccc43)C2)cc(OC)c1OC (configuration not stated)	6.7	64.0*	-2.9	0.6	100.0
COc1ccc(NC(=O)c2ccccc2NC(=O)CSc2ccc(C)cc2)cc1	2.7	58.0*	-5.4	0.9	101.0
COc1cc(OC)c(C#N)c(S(=O)(=O)Cc2ccccc2)c1	-4.2	68.0*	11.6	1.5	99.0
COCCOC(=O)c1c(C)oc2ccc(OCc3ccccc3)cc12	-1.2	102.0	0.9	-1.3	.
O=C(C(=O)N1CCN(S(=O)(=O)c2ccccc2)CC1)c1cccc(C(F)(F)F)c1	.	.	2.5	1.4	.
SMILES	Granule exo inh	ABCB6 inh MLPCN	rCAG RNA binder	PG9 Ab binder	ABCB6 blocker 1
CC(C)c1ccc([N+](=O)[O-])cc1S(=O)(=O)N1CCN(C)CC1	-3.3	72.0*	-2.6	-1.0	98.0
CCCn1c(N)c(N(CCOC)C(=O)Cc2ccc(S(=O)(=O)N3CCOCC3)s2)c(=O)[nH]c1=O	-6.3	97.0	9.9	-0.5	.
Cc1c(Br)c([N+](=O)[O-])nn1C(C)C(=O)N1CCc2ccccc2C1 (configuration not stated)	-0.6	103.0	-0.2	-2.7	.
Cc1ccccc1Cc1c(C)nc2nc(SCC(=O)NCc3ccco3)nn2c1C	2.1	94.0	-3.4	0.5	.
Cn1c(=O)c2c(ncn2CC(=O)NC(C)(C)C)n(C)c1=O	-5.5	74.0*	1.7	-1.5	99.0
Cc1c(C(=O)Nc2ccc(S(=O)(=O)Nc3ncccn3)cc2)oc2ccccc12	-1.6	93.0	20.1	3.5	.
CC(=O)C[C@@H]1OC2CCCCC2N1S(=O)(=O)c1ccc(C)cc1 (some centres not stated)	-5.2	.	-0.1	-0.8	.
COc1ccc(C(CNC(=O)C(=O)Nc2ccc3c(c2)OCCO3)N2CCN(C)CC2)cc1 (configuration not stated)	-1.3	101.0	-7.9	-2.1	.
CCN(CC)c1ccc(NC(=O)CNCc2ccccc2Cl)c(C)c1	0.7	93.0	-9.5	-4.7	.
Cc1c(C(=O)N(Cc2ccccc2)Cc2cccs2)cnn1-c1ccc(Cl)cc1	1.8	14.0*	-2.3	-1.3	100.0
Cc1ccccc1S(=O)(=O)NC(=O)C1(C)CCN1C(=O)C1(c2ccccc2)CC1 (configuration not stated)	-3.1	102.0	6.9	1.1	101.0
O=c1c2oc3nc4c(cc3c2ncn1CCCc1ccccc1)CCCC4	3.0	103.0	-2.2	1.1	.
COc1ccccc1OCc1nnc(SCC(=O)c2cc(Cl)ccc2OC)o1	4.8	68.0*	6.7	1.8	98.0
CCOc1ccc(CNS(=O)(=O)c2ccc(-c3ccc(=O)[nH]n3)o2)cc1OC	-0.3	94.0	0.0	-1.1	.
CC(=O)c1ccc(S(=O)(=O)NCc2cccnc2)cc1	-1.9	73.0*	1.4	0.2	98.0
CC(C)NC(=O)Nc1ccc2c(c1)C(=O)N([C@H](C)CO)C[C@H](C)[C@@H](CN(C)C(=O)Nc1ccc3c(c1)OCO3)O2	1.1	105.0	3.5	0.9	.
CCN(CC)c1ccc(C(=O)OCC(=O)N(C)Cc2ccccc2)cc1	-0.3	65.0*	-7.1	1.4	100.0
CCn1c(=O)n(CC)c2cc(NC(=O)C(C)c3ccccc3)c(Br)cc21 (configuration not stated)	-1.8	94.0	-8.7	0.2	.
C[C@@H]1CN([C@H](C)CO)S(=O)(=O)c2ccc(Br)cc2O[C@H]1CN(C)C(=O)Nc1ccccc1	-0.4	101.0	3.5	-0.9	.
CCOC(=O)C1CCCN(S(=O)(=O)c2cc3c4c(c2)CCC(=O)N4CCC3)C1 (configuration not stated)	-3.8	93.0	-7.0	0.7	.
CCOc1ccc(-c2cncc3nccn23)cc1	0.1	65.0*	3.0	0.2	98.0
O=C(Oc1ccc(/C=N/n2cnnc2)cc1)c1cccc([N+](=O)[O-])c1	-1.4	73.0*	-1.5	-2.7	99.0
N#CCCN/N=C(\Cc1nc2ccccc2[nH]1)c1ccccc1	2.0	61.0*	18.9	0.3	108.0
Cc1cc(NC(=O)CCSc2ccc(Cl)cc2)no1	-1.2	97.0	-5.5	-2.2	.
CCN1CCN(S(=O)(=O)c2ccc(OC)c(Br)c2)CC1	1.2	74.0*	-5.5	1.6	100.0
CCS(=O)(=O)NC(=O)C1(C)CCN1C(=O)C1(c2ccc(Cl)cc2)CC1 (configuration not stated)	-0.5	94.0	0.7	-2.0	.
